Experimental data taken from publication PMC4336329 (PLoS ONE, 2015).
Hit rate of the full screen: of about 310,000 compounds, about 14,000 (4.5%) showed an effect of 50% or more. The effect is printed as a negative number. For the sample, strong results were picked, then their nearest neighbours and some compounds at random.

Target: human ether-à-go-go-related gene (hERG) potassium channel (human, UniProt Q12809)
Test: primary screen, population patch clamp on CHO cells stably expressing hERG; higher = less effect of the substance
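Also: peak tail current of the secondary pulse compared with the same well before compound.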

Sequence of human ether-à-go-go-related gene (hERG) potassium channel (Q12809 whole entry, looked up): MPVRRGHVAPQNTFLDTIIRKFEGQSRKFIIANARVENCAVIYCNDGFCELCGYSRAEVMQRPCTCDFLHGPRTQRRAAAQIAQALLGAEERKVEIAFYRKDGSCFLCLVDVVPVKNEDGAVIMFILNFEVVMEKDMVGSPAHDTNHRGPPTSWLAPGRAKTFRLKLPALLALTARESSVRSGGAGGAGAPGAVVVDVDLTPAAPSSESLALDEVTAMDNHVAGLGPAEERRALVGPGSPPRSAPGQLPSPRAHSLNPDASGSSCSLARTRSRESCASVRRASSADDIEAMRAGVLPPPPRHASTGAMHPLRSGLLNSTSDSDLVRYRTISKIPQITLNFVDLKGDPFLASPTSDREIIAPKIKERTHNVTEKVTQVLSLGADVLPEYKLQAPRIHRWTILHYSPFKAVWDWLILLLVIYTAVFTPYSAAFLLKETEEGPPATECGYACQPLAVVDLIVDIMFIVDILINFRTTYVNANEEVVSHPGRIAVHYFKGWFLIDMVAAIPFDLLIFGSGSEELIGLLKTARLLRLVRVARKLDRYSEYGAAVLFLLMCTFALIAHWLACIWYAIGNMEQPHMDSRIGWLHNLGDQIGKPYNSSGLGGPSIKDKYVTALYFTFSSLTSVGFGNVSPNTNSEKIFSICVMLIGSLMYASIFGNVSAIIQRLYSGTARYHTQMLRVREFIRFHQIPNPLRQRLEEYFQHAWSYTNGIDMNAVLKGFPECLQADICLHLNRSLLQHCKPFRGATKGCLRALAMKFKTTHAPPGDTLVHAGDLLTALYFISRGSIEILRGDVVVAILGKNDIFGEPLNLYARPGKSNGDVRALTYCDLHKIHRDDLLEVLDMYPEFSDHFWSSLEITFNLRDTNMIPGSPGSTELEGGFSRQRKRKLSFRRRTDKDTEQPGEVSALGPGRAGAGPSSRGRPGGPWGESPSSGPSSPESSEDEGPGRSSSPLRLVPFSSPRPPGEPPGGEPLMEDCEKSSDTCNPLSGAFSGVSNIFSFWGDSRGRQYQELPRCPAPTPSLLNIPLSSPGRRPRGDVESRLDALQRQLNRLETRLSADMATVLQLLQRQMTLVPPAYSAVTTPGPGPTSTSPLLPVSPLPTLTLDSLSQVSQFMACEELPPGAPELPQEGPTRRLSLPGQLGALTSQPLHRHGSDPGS

SMILES | hERG current change (%, negative = inhibition) at 10uM [%]
Cc1ccc(OCC(O)Cn2c(=N)n(Cc3ccccc3)c3ccccc32)cc1.Cl (stereo not shown) | -81.6
O=C1c2ccccc2C(=O)N1n1c(=O)[nH]c2ccccc2c1=O | 14.9
O=C(CN(Cc1ccc(F)cc1)C(=O)CCC(=O)Nc1ccccn1)NCCc1ccccc1 | -15.7
CC1(CC(=O)N/N=C/c2cc3c(cc2Br)OCO3)OCCO1 | 15.5
CSc1ccccc1C(=O)NC1CCCN(c2ccc(C(F)(F)F)cn2)C1 (stereo not shown) | -4.58
Oc1ccc(C(c2nnnn2CCc2ccccc2)N2CCN(c3nc4ccccc4s3)CC2)cc1 (stereo not shown) | 9.25
CC(C)NC(=O)Cn1nc(C(F)(F)F)c2c1CCC2 | 7.42
Cc1ccc(-c2cc(C(=O)NCCCN3CCOCC3)no2)cc1 | -30.8
Cl.OC(CN1CCCCCC1)CN(c1ccccc1)c1ccccc1 (stereo not shown) | -71.8
CC(=O)N1CCC(C(=O)NC2CC(C)(C)Cc3c2cnn3-c2ccc(F)cc2)CC1 (stereo not shown) | -25.3
Cc1nn(Cc2ccc(Cl)cc2)c2sc(C(=O)OCC(N)=O)cc12 | -52.1
CCCCOc1ccc(N2CC(C(=O)NCc3ccco3)CC2=O)cc1 (stereo not shown) | -14.5
COc1cccc2[nH]c3c(N4CCN(Cc5ccc6c(c5)OCO6)CC4)ncnc3c12 | -17.3
CCN(CC(=O)NCCCN1CCOCC1)S(=O)(=O)c1cc(Cl)ccc1Cl | 6.16
COc1cc(CNC(C)C)ccc1OCC(=O)Nc1cccc2ccccc12 | -27.2
COc1ccc(N(CC(=O)NCc2cccnc2)S(=O)(=O)c2c(C)nn(C)c2C)cc1 | 3.1
O=S(=O)(Cc1ccccc1)N1CCCC(c2nc(-c3ccc(F)cc3)no2)C1 (stereo not shown) | -3.59
COc1ccc(CC(=O)NCc2nnc(SCC(=O)Nc3nccs3)n2-c2ccccc2)cc1 | 2.7
O=C(c1ccco1)N1CCN(C(=O)c2ccc(COc3ccc(Cl)cc3Cl)o2)CC1 | -70.4
Cc1ccc(S(=O)(=O)N2CCCC2)cc1C(=O)NCc1ccccn1 | 5.54
COc1ccc(CCN2C(=O)C3C4CC(C5C(C(=O)NN)=NOC45)C3C2=O)cc1OC (stereo not shown) | 7.3
Cc1nc2ncnn2c(C)c1CCC(=O)N1CCCCC1 | -2.79
CCOc1cccc2sc(N3CCN(C(=O)c4ccc5ncsc5c4)CC3)nc12 | 2.18
COc1ccc(CN(CCN(C)C)Cc2ccccc2)c(OC)c1.O=C(O)C(=O)O | -46.1
Cc1ccc(-n2c(C)nc3ccccc3c2=O)cc1C | -52.2
O=C(NCc1cccnc1)C1CCN(C(=O)c2ccc(Cl)cc2Cl)CC1 | -10.8
Cc1ccc(Cn2c(CCC(=O)O)nc3ncccc3c2=O)cc1 | 13.4
CN1C(=O)OC(C)(CCc2ccccc2)C1(C)O (stereo not shown) | 11.5

SMILES | hERG current change (%, negative = inhibition) at 10uM [%]
O=[N+]([O-])c1ccc(N2CCCCC2)c2ncccc12 | -23.7
O=c1oc2cc(S(=O)(=O)NCCCO)ccc2c2ccc(S(=O)(=O)NCCCO)cc12 | 16.1
COc1ccc(C(=O)Nc2ccc(N3CCN(C(C)=O)CC3)cc2)cc1[N+](=O)[O-] | 11.7
Cc1ccccc1N=C1N=C(N)c2ccccc21 | -2.13
Cc1cc(C(=O)N/N=C/c2ccc([N+](=O)[O-])o2)c(C)o1 | -7.72
O=C(c1ccc(CN2CCOCC2)cc1)N1CCN(c2ccccc2F)CC1 | -3.33
CCOc1ccc(Nc2oc(-c3ccco3)nc2C#N)cc1 | -1.69
CN1CCN(Cc2ccc(-c3ccc(Cl)cc3)o2)CC1 | -31.7
Cc1cnc(NC(=O)C(C)N2CCN(C)CC2)s1.O=C(O)C(=O)O (stereo not shown) | 20.7
O=C(c1ccco1)N1CCN(Cc2cc(=O)c(OCc3ccc([N+](=O)[O-])cc3)co2)CC1 | -76.2
COc1ccc(CCNC(=O)C2CC3Cn4c(nc5ccccc54)C3N2Cc2ccccc2)cc1 (stereo not shown) | -49.7
Cn1c(=O)[nH]c(=O)c2c1nc(N1CCNCC1)n2Cc1cccc2ccccc12 | -16.4
Cc1cccc(C)c1NC(=O)COC(=O)c1ccccc1O | 1.57
Cc1cc(S(=O)(=O)N2CCCC(N(C)CCc3ccccn3)C2)c(C)cc1Cl (stereo not shown) | -71.6
CCOc1ccc(CCNC(=O)c2cccc(S(=O)(=O)N3CC(C)OC(C)C3)c2)cc1OCC (stereo not shown) | -27.3
O=C(O)c1ccc2c3c(cccc13)C(=O)N(c1cccc3ccccc13)C2=O | 34.3
CSc1ccccc1C(=O)C1CCCN(Cc2ccncc2)C1 (stereo not shown) | -41.7
Cc1c(C(=O)NNC(=O)c2csc(N3CCOCC3)n2)oc2ccccc12 | -38.7
CSc1ccc(C(=O)C2CCCN(C(=O)c3nn(C)c(=O)c4ccccc34)C2)cc1 (stereo not shown) | -64.9
CC1=C(C(=O)OC(C)C)C2(O)C(=O)c3ccccc3C2(O)N1 (stereo not shown) | 12
CCc1n[nH]c(=S)n1/N=C/c1c(C)nn(-c2ccccc2)c1Cl | 21.4
Cc1csc(=O)n1CC(=O)OCC(=O)c1ccc(Br)cc1 | -14
COC(=O)c1ccc(CN2CCN(CCC(C)C)C(CCO)C2)cc1 (stereo not shown) | -25.7
Cc1ccc(C(=O)N/C(=C\c2ccc(-c3cc(Cl)ccc3Cl)o2)C(=O)NCc2cccnc2)cc1 | 2.81
COc1cc2c(cc1OC)C(C(=O)N1CCN(c3ccccc3)CC1)C(c1cccs1)N(C)C2=O (stereo not shown) | -68.1
COc1nnc(-c2ccc(C)c(S(=O)(=O)N(C)C)c2)c2ccccc12 | -77.6
C=CCc1c(C)nc(SC(C)C)[nH]c1=O | -2.85
